These results are taken from PubChem BioAssay (NCI).

Test systems include SR leukemia; RPMI-8226 leukemia; OVCAR-8 ovarian; OVCAR-5 ovarian; OVCAR-4 ovarian; SK-OV-3 ovarian; IGROV1 ovarian; OVCAR-3 ovarian; HS 578T breast; NCI/ADR-RES ovarian; T-47D breast; BT-549 breast; SW-620 colon; MCF7 breast; HCT-116 colon; HCC-2998 colon; KM12 colon; MDA-MB-435 melanoma.
What all share (assay): NCI-60 one-dose screen, 48 h (100 = growth as untreated, 0 = no growth, -100 = all killed)
Holding throughout (settings): 10 µM unless noted

About 83,000 compounds went through this panel and 20% of them were active in at least one assay; those are over-represented in the sample as a whole.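 Treatment: one concentration, 48 hours, 96-well format. Scoring: percent growth, with anything below 10 considered active.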 Unmarked numbers belong to inactive results. Activity calls are given as the source filed them.

With `CC(C)CCSc1nc(-c2ccc(F)cc2)c(C#N)c(N2CCCCC2)n1`, the growth was 87.6% in the assay on SR leukemia; 91.2% in the assay on RPMI-8226 leukemia; 89.3% in the assay on OVCAR-8 ovarian; 102% in the assay with OVCAR-5 ovarian; 93.6% in the assay on OVCAR-4 ovarian; 105% with SK-OV-3 ovarian. The growth is 106% in the assay on IGROV1 ovarian; 105% in the assay with OVCAR-3 ovarian; 99.1% with HS 578T breast; 99.2% with NCI/ADR-RES ovarian; 79% in the assay with T-47D breast; 91.4% with BT-549 breast. In addition, the growth was 95.6% with SW-620 colon; 93.6% with MCF7 breast; 88% with HCT-116 colon; 102% in the assay on HCC-2998 colon; 94.5% with KM12 colon.
For `CCOC(=O)C1=C(C)NC(=S)NC1c1ccccc1` (stereo not given), the growth was 94.3% in the assay on SR leukemia; 112% in the assay on RPMI-8226 leukemia; 103% in the assay on OVCAR-8 ovarian; 101% in the assay with OVCAR-5 ovarian; 98.5% with OVCAR-4 ovarian; 114% in the assay with SK-OV-3 ovarian. The growth in the assay on IGROV1 ovarian was 97.4%; with OVCAR-3 ovarian, 110%; in the assay with HS 578T breast, 98.9%; with NCI/ADR-RES ovarian, 109%; in the assay on T-47D breast, 96.2%; in the assay with BT-549 breast it was 110%. For the same compound, the growth is 102% with MDA-MB-435 melanoma; 97.3% with SW-620 colon; 99.7% with MCF7 breast; 103% in the assay on HCT-116 colon; 110% in the assay on HCC-2998 colon; 101% in the assay with KM12 colon.
Turning to `C=C1C(=O)O[C@H]2[C@H]1CC/C(COC(=O)NCc1ccc(Cn3c(=O)sn(CCCl)c3=O)cc1)=C\CC[C@@]1(C)O[C@@H]21`, the growth in the assay on SR leukemia was 5.35% (active); in the assay with RPMI-8226 leukemia it was 2.37% (active); with OVCAR-8 ovarian, 92.1%; with OVCAR-5 ovarian, 109%; with OVCAR-4 ovarian, 60.6%; in the assay on SK-OV-3 ovarian, 85.3%. For the same compound, the growth with IGROV1 ovarian was 47.7%; in the assay with OVCAR-3 ovarian, -26.2% (active); in the assay on HS 578T breast it was 97.1%; with NCI/ADR-RES ovarian, 113%; in the assay on T-47D breast, 3.07% (active); in the assay on BT-549 breast, 59.4%. In addition, the growth in the assay on MDA-MB-435 melanoma is 79.4%; in the assay on SW-620 colon it was -20.3% (active); with HCT-116 colon it was -61.7% (active); with HCC-2998 colon, 120%; in the assay on KM12 colon, 95.2%.
Turning to `COc1cc(C2C(C#N)=C(N)Oc3cc4c(cc32)OCO4)cc2c1OCO2` (stereo not given), the growth in the assay with SR leukemia was 15.3%; with RPMI-8226 leukemia, 31.4%; in the assay on OVCAR-8 ovarian, 35.1%; with OVCAR-5 ovarian, 41.3%; in the assay on OVCAR-4 ovarian, 42.3%; in the assay on SK-OV-3 ovarian, -5.36% (active). The growth in the assay on IGROV1 ovarian was 33.3%; with OVCAR-3 ovarian, -39.7% (active); with HS 578T breast it was 23%; in the assay on NCI/ADR-RES ovarian, 11.2%; with T-47D breast it was 53.7%; in the assay with BT-549 breast it was 34.8%. For the same compound, the growth in the assay with MDA-MB-435 melanoma was -50.6% (active); in the assay on SW-620 colon, 29%; in the assay on MCF7 breast, 16.6%; in the assay with HCT-116 colon, 11%; with HCC-2998 colon it was 14.7%; in the assay with KM12 colon it was 10.9%.
Consider `COc1cccc(/C=N\Nc2ccc([N+](=O)[O-])cn2)c1O`, for which the growth with SR leukemia was 48.3%; in the assay with RPMI-8226 leukemia it was 62.6%; in the assay with OVCAR-8 ovarian it was 10.6%; in the assay on OVCAR-5 ovarian, 104%; in the assay on OVCAR-4 ovarian it was 29.5%; in the assay on SK-OV-3 ovarian it was 68.7%. The growth is 36.2% in the assay with IGROV1 ovarian; 8.54% (active) in the assay on OVCAR-3 ovarian; 63.9% in the assay on HS 578T breast; 18.6% with NCI/ADR-RES ovarian; 30.1% in the assay with T-47D breast; 71.8% in the assay on BT-549 breast. Further, the growth in the assay with MDA-MB-435 melanoma was 54.3%; in the assay with SW-620 colon it was 38%; with HCT-116 colon it was 8.72% (active); with HCC-2998 colon, 82.2%; in the assay with KM12 colon it was 78.4%.
As to `C=C[C@H]1CCC/C=C/[C@@H]2C[C@H](O)C[C@H]2[C@H](O)/C=C/C(=O)O1`, the growth is 0.87% (active) in the assay with SR leukemia; -4.42% (active) with RPMI-8226 leukemia; 2.59% (active) in the assay with OVCAR-8 ovarian; 13.4% in the assay with OVCAR-5 ovarian; 8% (active) with OVCAR-4 ovarian; 26.3% with SK-OV-3 ovarian. Further, the growth in the assay on IGROV1 ovarian was -0.584% (active); with OVCAR-3 ovarian, -62.7% (active); with HS 578T breast it was 18.8%; with NCI/ADR-RES ovarian, 5.21% (active); in the assay on T-47D breast it was -14% (active); in the assay on BT-549 breast it was 0.705% (active). In addition, the growth is -63.8% (active) in the assay with SW-620 colon; -50.1% (active) with MCF7 breast; -76.9% (active) in the assay with HCT-116 colon; -62.4% (active) in the assay with HCC-2998 colon; -59.2% (active) in the assay on KM12 colon.
For `CCS(=O)(=O)Nc1cccc(Nc2c3cccc(C)c3nc3c(C)cccc23)c1OC`, the growth with SR leukemia is 5.24% (active); in the assay on RPMI-8226 leukemia, 15.8%; in the assay on OVCAR-8 ovarian it was 24%; in the assay with OVCAR-5 ovarian it was 21%; in the assay on OVCAR-4 ovarian, 83.5%; in the assay with SK-OV-3 ovarian, 30.6%. In addition, the growth in the assay with IGROV1 ovarian was 36.2%; with OVCAR-3 ovarian, 47.2%; in the assay on HS 578T breast, 61.2%; in the assay with NCI/ADR-RES ovarian, 41.7%; in the assay with T-47D breast, 22.2%; in the assay with BT-549 breast, 15.8%. Besides, the growth in the assay with MDA-MB-435 melanoma is 54.9%; in the assay with SW-620 colon it was 33.2%; in the assay with HCT-116 colon, 22.9%; in the assay with HCC-2998 colon it was 1.62% (active); with KM12 colon it was 15.4%.
With `CCN(CC)CCCC(C)Nc1c(-c2ccccc2)cnc2cc(Cl)ccc12` (stereo not given), the growth in the assay with SR leukemia is 7.58% (active); with RPMI-8226 leukemia it was 27.4%; in the assay on OVCAR-8 ovarian it was 71.3%; with OVCAR-5 ovarian, 83.4%; with OVCAR-4 ovarian, 83%; in the assay on SK-OV-3 ovarian it was 89.7%. The growth in the assay on IGROV1 ovarian is 36.5%; with OVCAR-3 ovarian it was 82.4%; in the assay with HS 578T breast it was 70.3%; with NCI/ADR-RES ovarian, 79.6%; in the assay on T-47D breast it was -44.9% (active); with BT-549 breast it was 87.4%. Also, the growth is 38.2% in the assay with MDA-MB-435 melanoma; 70.3% in the assay with SW-620 colon; 36.2% with HCT-116 colon; 73.4% with HCC-2998 colon; 65.3% with KM12 colon.
As to `Brc1ccsc1Br`, the growth is 107% in the assay on SR leukemia; 103% in the assay with RPMI-8226 leukemia; 122% with OVCAR-8 ovarian; 106% in the assay on OVCAR-5 ovarian; 107% in the assay with OVCAR-4 ovarian; 94.8% in the assay with SK-OV-3 ovarian. Moreover, the growth in the assay with IGROV1 ovarian was 103%; with OVCAR-3 ovarian it was 122%; with HS 578T breast it was 129%; in the assay with NCI/ADR-RES ovarian, 116%; in the assay on T-47D breast, 95.4%; in the assay with BT-549 breast, 102%. The growth is 111% in the assay with SW-620 colon; 103% in the assay with MCF7 breast; 105% in the assay on HCT-116 colon; 105% with HCC-2998 colon; 111% in the assay with KM12 colon.
